LmPK inh = qHTS Assay for Inhibitors of Leishmania Mexicana Pyruvate Kinase (LmPK); AID 1721, 2009; 290,000 tested, 0.37% active; purified LmPK, Kinase-Glo ATP luminescence, 1 h; Potency, µM (doses to about 57.5 µM), for the others: top-dose activity change, negative = inhibition, usual class: inhibitors; Q27686; note: potency is the fitted concentration of half-maximal effect; % is set by controls: 0 for no effect and ±100 for the full control effect
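0.1 nM LmPK, 0.5 mM PEP, 0.1 mM ADP; 50 mM imidazole pH 7.2, 7 mM MgCl2, 50 mM KCl; 1 h RT. Kinase-Glo luminescence readout, normalized to no-enzyme (full inhibition) and uninhibited wells.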
Tb PYK inh = qHTS of Trypanosoma Brucei Inhibitors; pyruvate kinase (Trypanosoma brucei), Q57TT1; Potency, µM (titrated, usually from 76.8 µM), for the others: top-dose activity, negative = inhibition, actives largely listed as inhibitors; 410,000 tested, 0.12% active; TbPYK enzyme, Kinase-Glo Plus ATP luminescence, 45 min; note: potency is the fitted concentration of half-maximal effect; % is set by controls: 0 for no effect and ±100 for the full control effect; nearly all actives have a fitted effect of over 50% in size
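T. brucei PYK with substrate was exposed to pin-transferred compounds across a concentration series, then started with 130 uM ADP (final). After 45 min at room temperature, Kinase-Glo Plus luminescence was read, normalized and curve-fitted.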
CHX counter = Cycloheximide Counterscreen for Small Molecule Inhibitors of Shiga Toxin. cell reporter, cycloheximide protein synthesis inhibition counterscreen. max response, %. 300,000 tested, 12% active. AID 2314, 2010; in the data active = max response mostly above about 13%, no sharp cut-off; inactive = mostly below about 14%; note: read at 38.3 µM for the half of the compounds with a filed dose; 0% is about no effect
Shiga toxin inh = A qHTS for Small Molecule Inhibitors of Shiga Toxin. Vero cells, Shiga toxin protein synthesis inhibition reporter. inhibition, % at 38.7 µM. 290,000 tested, 9.2% active. AID 2315, 2010; in the data active = inhibition mostly above about 28%, no sharp cut-off; inactive = mostly below about 43%; note: 0% is about no effect
Giardia FBPA inh = qHTS Assay for Inhibitors of Fructose-1,6-bisphosphate Aldolase from Giardia Lamblia; 290,000 tested, 0.71% active; A8B2U2; Potency, µM (highest dose often 59.6 µM), for inactives: at the top dose activity, negative = inhibition, usual class: inhibitors; purified Giardia FBPA; note: potency is the fitted concentration of half-maximal effect; % is set by controls: 0 for no effect and ±100 for the full control effect; nearly all actives have a fitted effect of over 55% in size
Target sequence (A8B2U2 whole entry, looked up): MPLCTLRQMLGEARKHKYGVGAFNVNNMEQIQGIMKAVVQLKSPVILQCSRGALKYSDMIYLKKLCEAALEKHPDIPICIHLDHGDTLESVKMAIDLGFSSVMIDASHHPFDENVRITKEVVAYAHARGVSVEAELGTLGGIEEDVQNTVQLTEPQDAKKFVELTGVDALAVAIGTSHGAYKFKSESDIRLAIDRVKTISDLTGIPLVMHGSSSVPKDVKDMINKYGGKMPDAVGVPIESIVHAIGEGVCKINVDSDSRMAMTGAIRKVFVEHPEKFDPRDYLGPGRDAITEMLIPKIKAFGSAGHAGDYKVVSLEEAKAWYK
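Giardia FBPA (40 nM reagent) was preincubated 10 min at RT with compound (up to 57.5 uM final), then substrate plus GAPDH/TPI/NAD/arsenate coupling system with diaphorase/resazurin was added; resorufin fluorescence (525/598 nm) was read after 20 min.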
RE007 growth inh = qHTS Assay for Inhibitors of the HIV-1 protein Vpr. S. pombe RE007 Vpr strain, BacTiter-Glo ATP luminescence, 24 h. Potency, µM (top dose mostly 92.2 µM), without a hit: top-dose activity change, negative = less growth, most hits filed as inhibitors. 360,000 tested, 0.21% active; active = well fitted falling curve with a large enough effect; note: potency is the fitted concentration of half-maximal effect; % is set by controls: 0 for no effect and ±100 for the full control effect; nearly all actives have a fitted effect of over 50% in size
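Fission yeast RE007 carrying one integrated HIV-1 vpr copy, seeded at OD 0.01 in PMG+AL medium with 23 nL pinned compound. Grown 24 h at 30 degrees; viability read by BacTiter-Glo luminescence after 5 min.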
* = called active by the depositor; [ ] = another dose, or the depositor's remark. This is one part of a sample in which hits are shown more often than they occur. Unless noted, calls come from the whole dose curve; as a rule, active = well fitted curve in the direction sought with a large enough effect; inconclusive = small, poorly fitted or top-dose-only effect, or another doubt; inactive = no such curve, though single readings can be large; an effect the other way counts as inactive or inconclusive.

Results for CC(C)C[C@@H](CC(=O)N[C@@H](CCCN)CC(=O)N[C@@H]1CCCC[C@H]1C(=O)N[C@H](CC(=O)N[C@@H](CCC(=O)O)CC(=O)O)Cc1ccccc1)NC(=O)[C@@H]1CNCC[C@H]1N ?
Giardia FBPA inh: -27%

What do the screens show for `CS(=O)(=O)NCCSc1nnnn1-c1ccccc1`?
LmPK inh: -10%; Tb PYK inh: -8%; CHX counter: -1; Shiga toxin inh: 1; Giardia FBPA inh: -1%; RE007 growth inh: -8%

What do the screens show for `Cc1nn(CCCC(=O)Nc2ccccc2C(F)(F)F)c(=O)c2c1sc1ccccc12`?
Tb PYK inh: 2%

How did COc1ccc(Oc2ccccc2C#N)cc1 do in these assays?
LmPK inh: 1%; Tb PYK inh: -4%; CHX counter: 7; Shiga toxin inh: 51; Giardia FBPA inh: -5%; RE007 growth inh: -1%

Results for CCn1ccnc1CN(C)C(=O)c1cc(COc2ccc(OC)c3ccccc23)on1 ?
LmPK inh: -1%; Tb PYK inh: -3%; CHX counter: 8.3*; Shiga toxin inh: 12; Giardia FBPA inh: inconclusive; RE007 growth inh: -6%

What do the screens show for `O=C(/C=C/c1ccccc1)Nc1ccc2c(c1)C(=O)NC2=O`?
LmPK inh: 2%; Tb PYK inh: 2%; CHX counter: 19*; Shiga toxin inh: 37; Giardia FBPA inh: -1%; RE007 growth inh: -1%

How did CN(CCOc1ccc(C=C2C(=O)NC(=O)NC2=O)cc1)c1ccccn1 do in these assays?
LmPK inh: -1%; Tb PYK inh: inconclusive; CHX counter: 27*; Shiga toxin inh: 32; Giardia FBPA inh: -3%; RE007 growth inh: -28%

Results for Cc1ccc2c(c1)N(C(=O)N1CCC(C(=O)NC3CCCCCC3)CC1)CC(C)O2 (stereo unspecified) ?
Tb PYK inh: -2%

How did COc1ccccc1N1CCN(/N=C/c2cccc(OC)c2O)CC1 do in these assays?
LmPK inh: -16%; Tb PYK inh: -10%; CHX counter: 11; Shiga toxin inh: 3; Giardia FBPA inh: -1%; RE007 growth inh: -8%

What do the screens show for `Cc1cc(C)cc(N(CC(=O)Nc2ccc(-c3nc4ccc(C)cc4s3)cc2)S(C)(=O)=O)c1`?
LmPK inh: -1%; Tb PYK inh: -3%; CHX counter: 36*; Shiga toxin inh: 77*; Giardia FBPA inh: 4%; RE007 growth inh: -7%

How did CC(C)(C)C(=O)OCc1nc(-c2ccc(C(F)(F)F)cc2)cs1 do in these assays?
LmPK inh: -2%; Tb PYK inh: -21%; CHX counter: 19*; Shiga toxin inh: 32; Giardia FBPA inh: -6%; RE007 growth inh: -18%

How did CCOC(=O)CNC(=O)Nc1cc(C(C)(C)C)nn1-c1ccccc1 do in these assays?
LmPK inh: -7%; Tb PYK inh: -10%; CHX counter: 37*; Shiga toxin inh: -4; Giardia FBPA inh: -2%; RE007 growth inh: 1%

Results for O=C(c1cc(COc2ccc(F)cc2Cl)on1)N1CCCC(c2ccccc2)C1 (stereo unspecified) ?
LmPK inh: -4%; Tb PYK inh: -8%; CHX counter: 6; Shiga toxin inh: 9; Giardia FBPA inh: -2%; RE007 growth inh: 33%

Results for COc1ccc(-n2nnnc2SCC(=O)c2ccc3c(c2)OCCO3)c(OC)c1 ?
LmPK inh: 5%; Tb PYK inh: 7%; CHX counter: -2; Shiga toxin inh: 25; Giardia FBPA inh: 2%; RE007 growth inh: 6%

Results for COC(=O)CCC(C)C1CCC2C3CC[C@H]4CC(O)CC[C@@]4(C)C3CC(O)[C@]12C (stereo partly specified) ?
Giardia FBPA inh: 6%

Results for c1ccc(CSc2nnc(-c3ccco3)o2)cc1 ?
LmPK inh: 0%; Tb PYK inh: -3%; CHX counter: 49*; Shiga toxin inh: 109*; Giardia FBPA inh: 2%; RE007 growth inh: 15%

How did C/C=C(\C)C(=O)OC1[C@@H]2C=C3C4CC(=O)OC(c5ccoc5)[C@]4(C)CCC3[C@@](C)(C2=O)C(C(O)C(=O)OC)C1(C)C (stereo partly specified) do in these assays?
Giardia FBPA inh: 0%

How did COc1ccc2c(Cl)c(C(=O)N/N=C3\CCCC(=O)C3)sc2c1 do in these assays?
LmPK inh: 2%; Tb PYK inh: 2%; CHX counter: 14; Shiga toxin inh: 47*; Giardia FBPA inh: -11%; RE007 growth inh: -21%

How did c1ccc(-c2[nH]ncc2CN2CCN(Cc3ccc4c(c3)OCO4)CC2)cc1 do in these assays?
LmPK inh: 1%; Tb PYK inh: -1%; CHX counter: 0; Shiga toxin inh: -3; Giardia FBPA inh: -5%; RE007 growth inh: -28%

Results for Nc1c(Cl)nc(-c2ccccc2)nc1Cl ?
LmPK inh: 1%; Tb PYK inh: -1%; CHX counter: 14*; Shiga toxin inh: 21; Giardia FBPA inh: 2%; RE007 growth inh: 2%

How did Cc1ccc(Nc2nc(CSc3n[nH]c(N)n3)cs2)cc1 do in these assays?
LmPK inh: -8%; Tb PYK inh: -14%; CHX counter: 31*; Shiga toxin inh: 66*; Giardia FBPA inh: -4%; RE007 growth inh: -2%

How did CC(C)(C)C(=O)N1CCN(c2ccc(Cl)cc2[N+](=O)[O-])CC1 do in these assays?
LmPK inh: -3%; Tb PYK inh: -4%; CHX counter: 25*; Shiga toxin inh: 33*; Giardia FBPA inh: 2%; RE007 growth inh: 14%

How did O=C(CSc1nc2ncccc2[nH]1)NCc1ccccc1 do in these assays?
LmPK inh: 3%; Tb PYK inh: 1%; CHX counter: 16*; Shiga toxin inh: 6; Giardia FBPA inh: -10%; RE007 growth inh: 7%

What do the screens show for `O=C(OCc1ccccc1)c1cccnc1Cl`?
LmPK inh: -5%; Tb PYK inh: 1%; CHX counter: 10; Shiga toxin inh: 19; Giardia FBPA inh: 0%; RE007 growth inh: -7%

Results for CCCn1c(O)c(C=Nc2ccccc2)sc1=S ?
LmPK inh: 6%; Tb PYK inh: 4%; CHX counter: 36*; Shiga toxin inh: 44*; Giardia FBPA inh: -23%; RE007 growth inh: 8%

What do the screens show for `FC(F)(F)c1cc(-c2ccco2)nc(NCCc2ccccc2)n1`?
LmPK inh: 0%; Tb PYK inh: -2%; CHX counter: 20*; Shiga toxin inh: 78; Giardia FBPA inh: 1%; RE007 growth inh: -2%

Results for COc1ccc(-c2ccc(OC)c(C3C4C=CCCC4(C)C(=O)N3Cc3ccccc3)c2)cc1 (stereo unspecified) ?
CHX counter: 6; Shiga toxin inh: -3; Giardia FBPA inh: 2%

How did Cc1ccnc(NC(=S)NC(=O)c2cncc(Br)c2)c1 do in these assays?
LmPK inh: -1%; Tb PYK inh: -5%; CHX counter: 25*; Shiga toxin inh: 6; Giardia FBPA inh: inconclusive; RE007 growth inh: -25%

What do the screens show for `CCOc1ccc(N2C(=O)CC(Sc3nc4ccc(OCC)cc4s3)C2=O)cc1` (stereo unspecified)?
Tb PYK inh: -10%; RE007 growth inh: -10%

What do the screens show for `CC1CCN(c2oc(-c3ccccc3Cl)nc2C#N)CC1`?
LmPK inh: -6%; Tb PYK inh: 11%; CHX counter: 37*; Shiga toxin inh: 99*; Giardia FBPA inh: 2%; RE007 growth inh: -12%

Screening results: PubChem, National Center for Advancing Translational Sciences (NCATS)
